# Tests used:
# [1] = system: T1, RSK1(Kin.Dom.2-C-terminal)
# T1 construct: gene RPS6KA1
# [2] = system: T2, RSK4(Kin.Dom.2-C-terminal)
# T2 construct: gene RPS6KA6
# 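Further: kd values determined as follow-up on hits from a single-replicate KINOMEscan panel screen.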
smiles,measurement,setting,value
CNc1ncnc2[nH]ncc12 [SKF-18355],Kd,ROCK1,380 nM
same,Kd,ROCK2,330 nM
CCCCCc1nc2c(N)ncnc2n1CCCCC [SKF-97255],Kd,ROCK1,280 nM
CC(C)(C)n1cnc2c(N)ncnc21 [SKF-97359],Kd,[1],> 10000 nM
same,Kd,SgK110,> 10000 nM
CN1c2ccc(NCc3ccc(F)cc3)cc2-c2c(cnn2C)S1(=O)=O,Kd,[2],> 10000 nM
CN1c2ccc(CNc3ccc(F)cc3)cc2-c2c(cnn2C)S1(=O)=O,Kd,SGK2,> 10000 nM
CSc1ccc(-c2cc3ncnc(SCC(=O)O)c3s2)cc1,Kd,SRPK2,> 10000 nM
COc1ccc(Nc2nccc(N3CCC(NC(=O)Nc4cc(C)ccc4C)C3)n2)cc1 (centres unmarked) [GSK1379741],Kd,STK36,1600 nM
Cn1ccc2ncnc(Oc3ccc(NC(=O)Nc4ccncc4)c(Cl)c3)c21,Kd,STK39,> 10000 nM
O=C(NCCNc1ccnc(Nc2ccc(F)cc2)n1)c1cc2ccccc2s1 [GSK1379874],Kd,TESK1,> 10000 nM
